Among all 5,500 compounds or so, about 2,000 (36%) were called active. Not shown: some 18% with an inconclusive outcome. Cut-off read from the data, not from the text of the source: active = normalized growth mostly below about 0.91 (no sharp cut-off); inconclusive = no clear call, values can overlap the other calls; inactive = mostly above about 0.92. The list shows a part of the results.
Experiment: chemical genetic growth profiling, strain panel (AID 1159580);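 note: tested at 20 µM; growth read once vehicle control cultures reached saturation at 30 °C; 1 = growth at the plate median or of vehicle wells; lower values mean less growth of the strain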
Conditions: S. cerevisiae deletion strains, growth OD

Measured: normalized growth

COc1ccc(CNC(=O)/C=C/c2ccc3[nH]cc(CCN(C)C)c3c2)cc1
inactive: locus YAL040C, strain CLN3, hits give low values 1.1 | locus YCL061C, strain MRC1 (second series), hits give low values 0.991 | locus YER002W, strain NOP16, hits give low values 0.997 | locus YGR078C, strain PAC10, hits give low values 0.987 | locus YMR263W, strain SAP30, hits give low values 0.98 | locus YNL153C, strain GIM3, hits give low values 0.985 | locus YNL175C, strain NOP13, hits give low values 1.01 | locus YNL197C, strain WHI3, hits give low values 1 | locus YNL224C, strain SQS1, hits give low values 0.986 | locus YOR083W, strain WHI5 (second series), hits give low values 1.01

COC(=O)CC1C(C)(C(=O)c2ccoc2)CC2OCC34C(CC(=O)OC)C5(C)CC36OC3(C)OC1(C(OC(C)=O)C6(OC(C)=O)C5OC(=O)C(C)C)C24O3 (configuration not stated)
inactive: locus YAL021C, strain ccr4, hits give low values 0.995 | locus YAL026C, strain drs2, hits give low values 0.967 | locus YAL030W, strain snc1, hits give low values 0.975 | locus YBL061C, strain skt5, hits give low values 0.978 | locus YBR009C, strain hhf1, hits give low values 0.949 | locus YBR023C, strain chs3, hits give low values 0.987 | locus YBR171W, strain sec66, hits give low values 0.981 | locus YBR231C, strain swc5, hits give low values 0.993 | locus YBR279W, strain paf1, hits give low values 0.996 | locus YCL011C, strain gbp2, hits give low values 0.972 | locus YCL016C, strain dcc1, hits give low values 0.99 | locus YCL061C, strain MRC1, hits give low values 0.995 | locus YCL069W, strain vba3, hits give low values 0.979 | locus YCR088W, strain abp1, hits give low values 0.983 | locus YDL005C, strain med2, hits give low values 0.97 | locus YDL040C, strain nat1, hits give low values 0.986 | locus YDR001C, strain nth1, hits give low values 0.986 | locus YDR069C, strain doa4, hits give low values 0.99 | locus YDR137W, strain rgp1, hits give low values 0.975 | locus YDR159W, strain sac3, hits give low values 0.968 | locus YDR195W, strain ref2 0.944 | locus YDR297W, strain sur2, hits give low values 0.978 | locus YDR334W, strain swr1, hits give low values 0.969 | locus YDR335W, strain msn5, hits give low values 0.987 | locus YDR392W, strain spt3, hits give low values 0.911 | locus YEL003W, strain gim4, hits give low values 0.971 | locus YEL037C, strain rad23, hits give low values 0.967 | locus YEL061C, strain CIN8 (second series), hits give low values 0.975 | locus YER015W, strain faa2, hits give low values 0.987 | locus YER016W, strain bim1, hits give low values 0.98 | locus YER111C, strain swi4, hits give low values 0.959 | locus YER155C, strain BEM2 (second series), hits give low values 1.01 | locus YFR010W, strain ubp6, hits give low values 0.978 | locus YGL167C, strain pmr1, hits give low values 0.959 | locus YGL173C, strain kem1, hits give low values 0.97 | locus YGL227W, strain vid30, hits give low values 0.97 | locus YGL240W, strain doc1, hits give low values 0.988 | locus YGL253W, strain hxk2, hits give low values 0.966 | locus YHR013C, strain ard1, hits give low values 0.952 | locus YHR027C, strain rpn1, hits give low values 0.985 | locus YHR142W, strain chs7, hits give low values 0.994 | locus YJL092W, strain hpr5, hits give low values 0.987 | locus YJL095W, strain BCK1 (second series), hits give low values 0.993 | locus YJL115W, strain asf1, hits give low values 0.988 | locus YJL129C, strain trk1, hits give low values 0.975 | locus YJL154C, strain vps35, hits give low values 0.984 | locus YJL164C, strain tpk1, hits give low values 1 | locus YJL166W, strain qcr8, hits give low values 0.996 | locus YJL187C, strain SWE1, hits give low values 0.984 | locus YKL160W, strain elf1, hits give low values 1.01 | locus YKR026C, strain gcn3, hits give low values 0.976 | locus YKR091W, strain srl3, hits give low values 0.96 | locus YLL001W, strain dnm1, hits give low values 1.01 | locus YLL026W, hits give low values 0.993 | locus YLL041C, strain sdh2, hits give low values 0.996 | locus YLR027C, strain aat2, hits give low values 0.982 | locus YLR221C, strain rsa3, hits give low values 0.999 | locus YLR258W, strain gsy2, hits give low values 0.964 | locus YLR262C, strain YPT6 (second series), hits give low values 0.983 | locus YLR320W, strain mms22, hits give low values 0.993 | locus YLR342W, strain FKS1, hits give low values 0.963 | locus YLR357W, strain rsc2, hits give low values 1.02 | locus YLR370C, strain arc18, hits give low values 0.981 | locus YLR384C, strain iki3, hits give low values 0.97 | locus YML120C, strain ndi1, hits give low values 0.987 | locus YMR058W, strain fet3, hits give low values 0.975 | locus YMR125W, strain sto1, hits give low values 0.995 | locus YMR129W, hits give low values 0.966 | locus YMR205C, strain PFK2, hits give low values 0.957 | locus YMR231W, strain pep5, hits give low values 0.977 | locus YNL071W, strain lat1, hits give low values 0.982 | locus YNL209W, strain ssb2, hits give low values 0.988 | locus YNL248C, strain rpa49, hits give low values 1.02 | locus YNL322C, strain KRE1 (second series), hits give low values 0.969 | locus YNR049C, strain mso1, hits give low values 0.973 | locus YOR001W, strain rrp6, hits give low values 1.04 | locus YOR070C, strain gyp1, hits give low values 1.03 | locus YOR080W, strain dia2, hits give low values 0.982 | locus YOR083W, strain WHI5, hits give low values 1.01 | locus YOR106W, strain vam3, hits give low values 0.991 | locus YOR265W, strain rbl2, hits give low values 0.992 | locus YOR270C, strain vph1, hits give low values 0.856 | locus YOR290C, strain snf2, hits give low values 0.895 | locus YPL051W, strain arl3, hits give low values 0.993 | locus YPL078C, strain atp4, hits give low values 0.99 | locus YPL106C, strain sse1, hits give low values 0.985 | locus YPL240C, strain hsp82, hits give low values 0.947

Reference: PubChem BioAssay AID1159580 (chemical genetic matrix, 2015)
